Source: PubChem BioAssay
VDR inhibitor = inhibitors of human vitamin D receptor. 0.93% of 400,000 active. AID 504847. Potency, µM, for inactives: max response, negative = inhibition, actives largely listed as inhibitors. VDR-SRC2-3 peptide fluorescence polarization, 2 h. P11473
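The screen uses fluorescence polarization to detect compounds that interfere with recruitment of the SRC2-3 coactivator peptide to VDR; plates are read after 2 h at room temperature.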
TrxR1 substrate = rat thioredoxin reductase 1 substrate activity; AID 588456; purified TrxR1 substrate turnover, NADPH consumption readout; 0.01% of 390,000 active; Potency, µM (top dose mostly 114 µM), without a hit: top-dose activity change, negative = substrate turnover; also: nearly all actives have a fitted effect of over 50% in size
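Rat TrxR1, dispensed at 90 nM, was prereduced with 400 uM NADPH (final) for 5 min at ~22 deg C, then incubated with compound 15 min before 400 uM selenite. A first-read NADPH fluorescence drop versus no-compound background flagged substrates.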
PLK1 PBD inh = PLK1 (human) polo-box domain binding inhibition | Plk1 PBD binding of FITC phosphopeptide, fluorescence polarization | Potency, µM, for the others: max response, negative = inhibition, actives largely listed as inhibitors | 2.8% of 360,000 active | AID 720504; also: series mostly up to about 57 µM; nearly all actives have a fitted effect of over 65% in size
rTrxR1 inhibitor = blocks rat thioredoxin reductase 1. O89049. recombinant rTrxR1, NADPH fluorescence consumption, selenite substrate. Potency, µM (titrated, usually from 114 µM), inactives show at the top dose activity change, negative = inhibition, actives largely listed as inhibitors. 1% of 390,000 active. AID 588453; also: nearly all actives have a fitted effect of over 65% in size
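Rat TrxR1 (90 nM in the dispensed reagent) was pre-reduced with 400 uM NADPH for 5 min at room temperature, then incubated with compound for 15 min. After 400 uM selenite was added, NADPH fluorescence (Ex 340/Em 450 nm) was followed for 8 min.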
mIDH1 inhibitor = blocks human mutant IDH1 R132H enzyme; IDH1-R132H enzyme, NADPH consumption, diaphorase/resazurin fluorescence; Potency, µM (series often up to 76.6 µM), for the others: top-dose activity change, negative = inhibition, hits mostly inhibitors; 0.093% of 390,000 active; also: nearly all actives have a fitted effect of over 65% in size
Target sequence (O75874 whole entry R132H, stated change not applied): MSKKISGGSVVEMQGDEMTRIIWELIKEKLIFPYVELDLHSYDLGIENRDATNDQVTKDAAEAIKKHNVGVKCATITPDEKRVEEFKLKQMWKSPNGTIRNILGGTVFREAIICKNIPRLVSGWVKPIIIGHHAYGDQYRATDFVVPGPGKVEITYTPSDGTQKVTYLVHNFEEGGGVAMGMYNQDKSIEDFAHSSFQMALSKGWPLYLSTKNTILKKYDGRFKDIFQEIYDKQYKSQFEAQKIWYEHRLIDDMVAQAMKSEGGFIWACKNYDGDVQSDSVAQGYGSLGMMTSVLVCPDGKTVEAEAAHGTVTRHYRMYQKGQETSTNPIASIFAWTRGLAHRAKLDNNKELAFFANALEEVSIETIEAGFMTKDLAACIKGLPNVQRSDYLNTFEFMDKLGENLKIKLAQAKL
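IDH1-R132H (0.5 ug/mL) preincubated 30 min with compound, then NADPH (0.016 mM) and alpha-KG (2 mM) added; 80 min at RT, pH 7.5. Remaining NADPH coupled via diaphorase/resazurin to fluorescence (540/590 nm); concentration-response curves normalized to no-enzyme control.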
Sfp PPTase inh = Sfp phosphopantetheinyl transferase inhibition | Potency, µM, inactives show largest response in the series, negative = inhibition, most hits filed as inhibitors | Biochemical Sfp PPTase activity, qHTS | 3.5% of 310,000 active | AID 1490 | Q9F4F7;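 also: the enzyme is Sfp with the accession as filed and its product quenches rhodamine fluorescence; 0% = enzyme reaction without inhibitor and -100% = no enzyme wells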
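Step 1, compound plus 15 nM Sfp-PPTase, 15 min, room temperature. Step 2, add rhodamine-CoA (5 uM) and BHQ-2-YbbR (12.5 uM). Step 3, read 525/598 nm fluorescence at 0 and 30 min.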
Active calls of the source: *; ? = inconclusive; . = not tested or not shown; ! = repeats disagree; [ ] = dose if it differs, or a comment. Most compounds without a hit are left out; they make up all but 5.2% or so of the library. Calls follow the shape of the dose curve; as a rule, active = well fitted curve in the direction sought with a large enough effect; inconclusive = small, poorly fitted or top-dose-only effect, or another doubt; inactive = no such curve, though single readings can be large; an effect the other way counts as inactive or inconclusive. Unless noted, % is scaled to controls: 0 for no effect and ±100 for the full control effect; potency is read from the fitted curve at half-maximal effect.

SMILES | VDR inhibitor | TrxR1 substrate | PLK1 PBD inh | rTrxR1 inhibitor | mIDH1 inhibitor | Sfp PPTase inh
CCOC(=O)/C=C1\CN(CCC(C)C)S(=O)(=O)c2ccccc21 | 24% | -1% | -16% | -14% | 4% | 0%
CCn1cc(/C=C/C(=O)Nc2ccc(C)cc2Br)cn1 | 0% | 3%[57.1 µM] | -14% | 3%[57.1 µM] | 16% | -4%
Cc1cccc(C(=O)Nc2ccc(OCc3cc(=O)n4ccc(C)cc4n3)cc2)c1 | 3% | -1%[57.1 µM] | . | 8%[57.1 µM] | -9% | .
Cc1nc2ncnn2c(C)c1CCC(=O)NCCc1ccccc1 | -12% | -2% | 24µM* | 3% | 15% | 14%
COc1ccc(C(=O)N2CCNC(=O)C2CC(=O)Nc2cc(Cl)ccc2OC)cc1 (stereo not drawn) | -3% | -1% | -5% | 15% | -9% | 10%
Cc1ccccc1NC(=O)NC1(C(=O)N2CCOCC2)CCCCC1 | 0% | 11% | 4% | 16% | 1% | 17%
Cc1ccccc1NC(=S)NC(=O)c1cc(-c2ccccc2)nc2ccccc12 | -7% | 9%[57.1 µM] | 30µM* | -15% | 4% | 10%
Oc1ccccc1Nc1nc(NCc2ccccc2)c2ccccc2n1 | -3% | -7% | -10% | 13%[57.1 µM] | -13% | 28µM*
COc1cc(N(C)C)c(OC)cc1/C=C/c1ccnc2ccccc12 | . | 0% | . | 22%[0.0914 µM] | . | .
O=C(CSc1nnc(-c2cccc(S(=O)(=O)N3CCCCC3)c2)o1)NCCC1=CCCCC1 | 3% | 1% | 21µM* | 17% | 1% | 9%
Cc1c(NC(=O)Nc2ccc([N+](=O)[O-])cc2)c(=O)n(-c2ccccc2)n1C | ? | -7% | 9.5µM* | -5% | 7% | 6%
CCc1nnc(NC(=O)c2ccc(-c3ccc(C(C)=O)cc3)o2)s1 | -16% | 8% | 0% | 14µM* | 2% | .
CCOc1ccc(-c2nnc3ccc(SCc4ccc(C(=O)OC)o4)nn23)cc1 | -6% | 5% | -9% | ? | 4% | 11µM*
S=c1[nH]nc(-c2ccco2)n1/N=C/C=C/c1ccccc1 | -28% | -1% | -16% | -25% | 10% | -15%
Cc1ccc2c(c1)c(C1=NC(=S)NC1=O)c(O)n2C | 4% | 4%[57.1 µM] | -1% | 9%[57.1 µM] | 9% | 40µM*
O=S1(=O)CC(N2CCC(c3ccccc3)CC2)CN1Cc1ccc(F)cc1 (stereo not drawn) | . | . | -11% | . | . | .
N#C/C(=N/Nc1ccc(OC(F)(F)F)cc1)C(N)=S | -16% | -11% | -8% | -13% | -11% | ?
O=C(c1ccc(Br)cc1)C(CN1CCOCC1)c1ccccc1 (stereo not drawn) | 40µM* | 16%[57.1 µM] | ? | ? | 8% | -21%
COc1ccc(NC(=S)N=Nc2c(O)[nH]c3ccccc23)cc1 | -15% | -8% | -4% | -1% | -3% | -19%
O=C1CSC(=S)N1/N=C/c1ccc(Cl)c([N+](=O)[O-])c1 | . | . | . | . | . | -25%
c1cncc(CNc2ncnc3ccc(-c4cccnc4)cc23)c1 | -19% | 11%[57.1 µM] | . | 13%[57.1 µM] | . | 79µM*
O=C(c1ccco1)N1CCN(C(c2ccccc2Cl)c2nnnn2Cc2ccco2)CC1 (stereo not drawn) | 0% | 8%[57.1 µM] | ? | ? | 2% | 50µM*
Cc1nn(-c2ccccc2)c(Cl)c1/C=N/Nc1ccc(S(=O)(=O)Nc2ccccc2C(=O)O)cc1[N+](=O)[O-] | 79µM* | 0%[57.1 µM] | 27µM* | -1%[57.1 µM] | -1% | -21%
COc1ccc2c(c1)cc1c(=O)n(CC(=O)NCCc3ccccc3)nc(C)n12 | -1% | 7% | . | 13% | -1% | .
Cc1nnc(N2C(=O)C(O)=C(C(=O)c3ccco3)C2c2cccc([N+](=O)[O-])c2)s1 (stereo not drawn) | -13% | -11% | -6% | -29% | 20% | 13%
Cc1c2c(c(O)c3c(O)cccc13)C(=O)O[C@H]2C1C(N(C)C)C(O)=C(C(N)=O)C(=O)[C@H]1O (stereo partly drawn) | 16µM* | . | . | . | . | ?
Cn1nnnc1SCC1=C(C(=O)O)N2C(=O)C(NC(=O)C(O)c3ccccc3)C2SC1 (stereo not drawn) | 50µM* | . | . | . | . | -66%
CCOC(=O)C1CCCN(C(=O)Cn2sc3nc(C)cc(C)c3c2=O)C1 (stereo not drawn) | ? | -17% | 1.5µM* | -17% | -4% | 1.8µM*
Cc1ccc2cc(C(c3nnnn3C3CCCC3)N(Cc3cccnc3)Cc3ccco3)c(=O)[nH]c2c1 (stereo not drawn) | -13% | -5%[57.1 µM] | -3% | ? | 0% | 10µM*
